Consider 15 compounds from PubChem BioAssay (NCATS).

Values joined by “and” are separate entries in the source; they are usually repeats but may differ in a detail not shown here. Identical values can stand only once. Records with an inconclusive call do not appear. Unmarked numbers belong to inactive results. Active and inactive are the calls of the source. Unless noted, calls come from the whole dose curve.

The first experiment is described as follows: qHTS assay for small molecule activators of the nuclear factor-kappa B (NF-kB) signaling pathway (AID 651749; active = well fitted activation curve with a large enough effect in the signal ratio; the % refers to the signal ratio; note: % of control where 0% means no effect). The settings on record: NF-kB-bla ME-180 cells, beta-lactamase FRET ratio, 16 h; stronger effect = higher value. The procedure, abridged:
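FRET-based beta-lactamase detection in ME-180 cells reports NF-kB response-element-driven transcription following overnight (16 hr) compound treatment.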
In general terms: qHTS replaces the single test concentration by a dilution series.
Consider `NC(N)=NC(N)=NCCc1ccccc1`, for which the activation was 0.778% and 0.59%.

Turning to `S=P(N1CC1)(N1CC1)N1CC1`, the activation was 0.913%.

In the case of `N=C(N)c1ccc(OCCCCCOc2ccc(C(=N)N)cc2)cc1`, the activation was 0.454% and 0.519%.

Consider `CC(=O)Oc1ccccc1C(=O)Nc1ncc([N+](=O)[O-])s1`, for which the activation is -1.07%.

In the case of `CC1=NN(c2ccccc2)C(=O)C1`, the activation is 1.02% and -0.66%.

In the case of `Cc1noc(NS(=O)(=O)c2ccc(N)cc2)c1C`, the activation is -1.4% and -1.01%.

Consider `CC[C@H](C)C(=O)O[C@H]1C[C@@H](C)C=C2C=C[C@H](C)[C@H](CC[C@@H]3C[C@@H](O)CC(=O)O3)[C@H]21`, for which the activation is -1.44%.

Consider `C[C@]12C=CC(=O)C=C1CC[C@@H]1[C@@H]2C(=O)C[C@@]2(C)[C@H]1CC[C@]2(O)C(=O)CO`, for which the activation is 1.39%.

`O=C(N[C@H](CO)[C@H](O)c1ccc([N+](=O)[O-])cc1)C(Cl)Cl`: the activation is -1.34% and 1.06%.

As to `N[C@@H](Cc1ccc(O)c(O)c1)C(=O)O`, the activation is 0.678%.

With `NNC(=O)c1ccncc1`, the activation is -1.16%.

In the case of `OC(Cn1cncn1)(Cn1cncn1)c1ccc(F)cc1F`, the activation is -1.38%.

As to `CCc1cc(C(N)=S)ccn1`, the activation was 0.391% and -1.64%.

The next experiment can be described thus: qHTS assay for small molecule disruptors of the mitochondrial membrane potential - 1 hr assay (AID 651754). For ratio change, negative = depolarisation: % is set by controls: 0 for no effect and ±100 for the full control effect. Note: nearly all actives have a fitted effect of over 35% in size. Note: potency is the fitted concentration of half-maximal effect. The settings on record: series mostly up to 92.2 µM; ratio change, negative = depolarisation: at the top concentration. The procedure, abridged: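 Read-out: dye fluorescence at 490 nm ex/535 nm em (monomers) and 540 nm ex/590 nm em (aggregates) in HepG2 cells. Compound exposure 1 hr at 37C, followed by 30 min dye loading.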
Turning to `CN(C)c1ccc(C(=C2C=CC(=[N+](C)C)C=C2)c2ccc(N(C)C)cc2)cc1`, the Potency was 0.668 µM (active).

`COc1ccc2cc3[n+](cc2c1OC)CCc1cc2c(cc1-3)OCO2`: the Potency is 21.1 µM (active).

For the compound `C[C@]12C=CC(=O)C=C1CC[C@@H]1[C@@H]2C(=O)C[C@@]2(C)[C@H]1CC[C@]2(O)C(=O)CO`, the “ratio change, negative = depolarisation” value was 1.11%.

Consider `O=C(N[C@H](CO)[C@H](O)c1ccc([N+](=O)[O-])cc1)C(Cl)Cl`, for which the “ratio change, negative = depolarisation” value is 1.21%.

`NNC(=O)c1ccncc1`: the “ratio change, negative = depolarisation” value is -1.89%.

`CCc1cc(C(N)=S)ccn1`: the “ratio change, negative = depolarisation” value was -3.13%.

Another experiment is described as follows: qHTS assay for small molecule disruptors of the mitochondrial membrane potential - 5 hr assay (AID 651755). For ratio change, negative = disruption: % is set by controls: 0 for no effect and ±100 for the full control effect. Note: nearly all actives have a fitted effect of over 40% in size. Note: potency is the fitted concentration of half-maximal effect. The note with it: JC-1-type ratio dye; series mostly up to 92.2 µM; ratio change, negative = disruption: at the top concentration. The procedure, abridged:
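Membrane-potential dye readout: red aggregate (540 ex/590 em) versus green monomer (490 ex/535 em) fluorescence after 30 min dye loading, following 5 hr compound exposure at 37C of overnight-plated HepG2 cells.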
As to `CN(C)c1ccc(C(=C2C=CC(=[N+](C)C)C=C2)c2ccc(N(C)C)cc2)cc1`, the Potency was 1.19 µM (active).

Regarding `CC[C@H](C)C(=O)O[C@H]1C[C@@H](C)C=C2C=C[C@H](C)[C@H](CC[C@@H]3C[C@@H](O)CC(=O)O3)[C@H]21`, the “ratio change, negative = disruption” value was -0.123%.

For the compound `COc1ccc2cc3[n+](cc2c1OC)CCc1cc2c(cc1-3)OCO2`, the Potency was 9.44 µM (active).

As to `C[C@]12C=CC(=O)C=C1CC[C@@H]1[C@@H]2C(=O)C[C@@]2(C)[C@H]1CC[C@]2(O)C(=O)CO`, the “ratio change, negative = disruption” value was -0.565%.

In the case of `O=C(N[C@H](CO)[C@H](O)c1ccc([N+](=O)[O-])cc1)C(Cl)Cl`, the “ratio change, negative = disruption” value was -16.2%.

Consider `NNC(=O)c1ccncc1`, for which the “ratio change, negative = disruption” value was 0.402%.

For the compound `CCc1cc(C(N)=S)ccn1`, the “ratio change, negative = disruption” value is -4.28%.
